Experimental data published in PubChem BioAssay (Tox21).
Results filed as inconclusive are left out. Entries that show only a call come without a potency. Active and inactive are the calls of the source. Calls follow the shape of the full dose curve.

Assay: qHTS assay for small molecule agonists of the p53 signaling pathway (AID 651631); also: nearly all actives have a fitted effect of over 15% in size
Conditions: HCT-116 p53RE-bla reporter, beta-lactamase FRET ratio, 16 h; series mostly up to 73.3 µM
Source text: U.S. Tox21 Program National Center for Advancing Translational Sciences [NCATS] NIH Chemical Genomics Center [NCGC] U.S. Environmental Protection Agency [EPA] National Institutes of Environmental Health Sciences [NIEHS] National Toxicology Program [NTP] U.S. Food and Drug Administration [FDA] Tox21 Assay Overview: p53, a tumor suppressor protein, is activated following cellular insult, including DNA damage and other cellular stresses. The activation of p53 regulates cell fate by inducing DNA repair, cell cycle arrest, apoptosis, or cellular senescence. The activation of p53, therefore, is a good indicator of DNA damage and other cellular stresses. The CellSensor p53RE-bla HCT-116 cell line (Invitrogen) contains a stably integrated beta-lactamase reporter gene under control of the p53 response elements. The activation of the reporter gene under culture conditions can be detected by fluorescence intensity. This cell line was used to screen the Tox21 compound library in a 1536-well plate format and to identify agonists that activate the p53 signaling pathway.
Tox21 Assay Protocol Summary: The p53RE-bla cells were dispensed at 4,000 cells/5 ul/well in 1536-well black wall/clear bottom plates using a Multidrop dispenser. After the assay plates were incubated at a 37 C/5% CO2 incubator for 5 hours, 23 nL of compounds dissolved in DMSO, positive controls or DMSO only was transferred to the assay plate by a pin tool. The plates were incubated at 37 C for 16 hours. After 1 uL of LiveBLAzerTM B/G FRET substrate was added using a Flying Reagent Dispenser, the plates were incubated at room temperature for 2 hours, and fluorescence intensity was measured by an Envision plate reader.
Potency is read from the fitted curve at half-maximal effect.

| Structure (SMILES) | Potency |
| --- | --- |
| CC(=O)[C@@]1(O)CC[C@H]2[C@@H]3CCC4=CC(=O)CC[C@]4(C)C3(F)[C@@H](O)C[C@@]21C (stereo not given in full) | inactive |
| COC(COC(N)=O)C1=C(N2CC2)C(=O)C(C)=C(N2CC2)C1=O (stereo not given) | 0.298 µM (active) |
| C[C@]12CCC(=O)C[C@@H]1CC[C@@H]1[C@@H]2CC[C@@]2(C)[C@H]1CC[C@]2(C)O | inactive |
| CN[C@@]1(c2ccccc2Cl)CCCCC1=O | inactive |
| CCCSc1cc(OC)c(CCN)cc1OC | 32.5 µM (active) |
| Cc1cc([N+](=O)[O-])ccc1N | inactive |
| c1ccncc1 | inactive |
| [2H]C([2H])([2H])[C@H](N)Cc1ccccc1 | inactive |
| CCC(=O)O[C@@](Cc1ccccc1)(c1ccccc1)[C@@H](C)CN(C)C | inactive |
| C[C@@H]([C@H](O)c1ccccc1)N(C)C | inactive |
| CC(=O)O[C@H]1CC[C@H]2[C@@H]3CCC4=CC(=O)CCC4=C3C=C[C@]12C | inactive |
| Nc1ccc(Cl)cc1[N+](=O)[O-] | inactive |
| C=CCOc1c(Br)cc(C(C)(C)c2cc(Br)c(OCC=C)c(Br)c2)cc1Br | inactive |
| Nc1ccc(Cl)cc1Cl | inactive |
| CC(Cc1ccccc1)NC=O (stereo not given) | inactive |
| C#CC(C)(O)CC (stereo not given) | inactive |
| C[C@]12CC[C@H]3[C@@H](CCC4=C(Cl)C(=O)CC[C@@]43C)[C@@H]1CC[C@@H]2O | inactive |
| O=C(Cl)c1cccc(C(=O)Cl)c1 | inactive |
| CCC(C)(S(=O)(=O)CC)S(=O)(=O)CC | inactive |
| CNC(=O)OCC[N+](C)(C)C | inactive |

| Structure (SMILES) | Potency |
| --- | --- |
| CCCCC(CC)COC(=O)c1ccc(C(=O)OCC(CC)CCCC)cc1 (stereo not given) | inactive |
| O=C1C[C@@H]2OCC=C3CN4CC[C@]56c7ccccc7N1[C@H]5[C@H]2[C@H]3C[C@H]46 (tested in a mixture with another compound) | inactive |
| CC(C)(O)[C@@H]1[C@H]2OC(=O)[C@@H]1[C@]1(O)C[C@H]3O[C@]34C(=O)O[C@H]2[C@]14C | inactive |
| C=CCC1([C@@H](C)CCC)C(=O)NC(=O)NC1=O | inactive |
| CC(=O)OC1CN2CCC1CC2 (stereo not given) | inactive |
| CCNCC(O)c1cccc(O)c1 (stereo not given) | inactive |
| O=C1OC2(c3cc(Br)c(O)cc3Oc3c2cc(Br)c(O)[c]3[Hg])c2ccccc21 (stereo not given) | inactive |
| Oc1ccc2c3c1O[C@H]1[C@@H](O)C=C[C@H]4[C@H](C2)NCC[C@@]341 | inactive |
| CCC(N)Cc1c[nH]c2ccccc12 (stereo not given) | inactive |
| Cc1ccc([N+](=O)[O-])c(C)c1 | inactive |
| C[C@@H]1[C@@H]2Cc3ccc(O)cc3[C@@]1(C)CCN2CC1CC1 | inactive |
| C[C@@H](CO)NC(=O)[C@@H]1C=C2c3cccc4[nH]cc(c34)C[C@H]2N(C)C1 | inactive |
| CNC1(c2ccccc2Cl)CCCCC1=O (stereo not given) | inactive |
| CCC1(CC)C(=O)NC(=O)N(C)C1=O | inactive |
| c1cc(OCC2CO2)cc(OCC2CO2)c1 (stereo not given) | 21.5 µM (active) |
| CCOc1ccc2c3c1O[C@H]1[C@@H](O)C=C[C@H]4[C@@H](C2)N(C)CC[C@@]341 | inactive |
| C=CC[C@]1(O)CC[C@H]2[C@@H]3CCC4=CCCC[C@@H]4[C@H]3CC[C@@]21C | inactive |
| O=c1[nH]cc(N(CCCl)CCCl)c(=O)[nH]1 | 21.1 µM (active) |
| N#CC(C#N)=Cc1cc(O)c(O)c(O)c1 | inactive |
| NC(=Nc1ccccc1)Nc1ccccc1 | inactive |
